Results filed as inconclusive are left out. Entries that show only a call come without a potency. Active and inactive are the calls of the source. Calls come from the whole dose curve; as a rule, active = well fitted inhibition curve with a large enough effect; inconclusive = small, poorly fitted or top-dose-only effect; inactive = flat fitted curve, though single readings scatter. Bridge positions count the residues as written; N and C are the ends. Square brackets hold non-standard residues; d marks the D form. Peptide text beside a SMILES is read from it. * marks the point of attachment. Ileψ(thiazoline)Cys = CC[C@H](C)[C@H](N)C1=N[C@H](C(=O)*)CS1; d(aIle) = CC[C@H](C)[C@@H](N)C(=O)O; dOrn = NCCC[C@@H](N)C(=O)O

In the first assay the test system is CP325. The assay can be described thus: qHTS profiling for inhibitors of Plasmodium falciparum proliferation (AID 504749). Note: nearly all actives have a fitted effect of over 60% in size. Particulars: P. falciparum in erythrocytes, SYBR Green DNA, 72 h; series mostly up to 12.8 µM. Put shortly:
(§1)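 Fluorescence of SYBR Green-bound parasite DNA, read at 485/535 nm, served as the growth measure. Infected erythrocytes were cultured with compound 72 h; artemisinin (0.29 uM) and DMSO wells defined the normalization range.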
As for `C[C@H](CCC(=O)O)[C@H]1CC[C@@H]2[C@@H]3[C@@H](O)C[C@H]4C[C@@H](O)CC[C@@]4(C)[C@H]3CC[C@@]21C`, the Potency result was “inactive”.
On the same count and under the same terms, for `CN(C/C=C\c1ccccc1)Cc1cccc2ccccc12` the value was “inactive”.
Still for that read-out and setting: under `CCN(CCCCOC(=O)c1ccc(OC)c(OC)c1)[C@@H](C)Cc1ccc(OC)cc1` stands “inactive”.
Take `C[C@H](C(=O)O)c1cccc(Oc2ccccc2)c1`: the Potency entry is “inactive”.
Same read-out and setting: for `CC1(C)[C@@H](OC(=O)CCC(=O)O)CC[C@@]2(C)[C@H]1CC[C@@]1(C)[C@H]2C(=O)C=C2[C@H]3C[C@](C)(C(=O)O)CC[C@]3(C)CC[C@@]21C` the value was “inactive”; for `CCOC(=O)O[C@@H](C)OC(=O)[C@@H]1N2C(=O)[C@@H](NC(=O)[C@@H](N)c3ccccc3)[C@H]2SC1(C)C`, “inactive”; for `Cc1ccsc1/C=C\C1=NCCCN1C`, “inactive”.
Turning to `Cc1cccc(CN2CCN([C@@H](c3ccccc3)c3ccc(Cl)cc3)CC2)c1`, the Potency result is “inactive”.
Same read-out and setting: under `C#C[C@]1(O)CC[C@@H]2[C@H]3CCC4=CCCC[C@@H]4[C@@H]3CC[C@@]21C` stands “inactive”; under `CC[C@H](C)[C@H](N)C1=N[C@H](C(=O)N[C@@H](CC(C)C)C(=O)N[C@@H](CCC(=O)O)C(=O)N[C@@H](C(=O)N[C@H]2CCCCNC(=O)[C@@H](CC(N)=O)NC(=O)[C@@H](CC(=O)O)NC(=O)[C@@H](Cc3cnc[nH]3)NC(=O)[C@@H](Cc3ccccc3)NC(=O)[C@@H]([C@@H](C)CC)NC(=O)[C@@H](CCCN)NC2=O)[C@@H](C)CC)CS1` ({Ileψ(thiazoline)Cys}-LE[d(aIle)]K[dOrn][d(aIle)][dF][dH][dD][dN]; lactam 4-C), “inactive”; under `O=C(O)COCCN1CCN([C@@H](c2ccccc2)c2ccc(Cl)cc2)CC1`, “inactive”.
The same measure, in the same setting: for `CCN(CC)CCOC(=O)[C@@H](Cc1cccc2ccccc12)C[C@@H]1CCCO1` the value was “inactive”.
The same measure, in the same setting: for `CC[C@H](CO)NCCN[C@@H](CC)CO` the value was “inactive”.

In the next assay the test system is CP329. The assay is described as above. Particulars: P. falciparum in erythrocytes, SYBR Green DNA, 72 h; series mostly up to 12.8 µM. In short, it runs like this: as §1
For the compound `CN1CCO[C@H](c2ccccc2)c2ccccc2C1`, the Potency result is “inactive”.
Still for that read-out and setting: for `C[C@H](CCC(=O)O)[C@H]1CC[C@@H]2[C@@H]3[C@@H](O)C[C@H]4C[C@@H](O)CC[C@@]4(C)[C@H]3CC[C@@]21C` the value was “inactive”; for `CN(C/C=C\c1ccccc1)Cc1cccc2ccccc12`, “inactive”.
Same read-out and setting: for `CCC(=O)OCC(=O)[C@@]1(OC(=O)CC)[C@H](C)C[C@@H]2[C@@H]3[C@H]([C@@H](O)C[C@@]21C)[C@]1(C)C=CC(=O)C=C1C[C@@H]3Cl` the value was “inactive”.
Turning to `C[C@H](C(=O)O)c1cccc(Oc2ccccc2)c1`, the Potency result was “inactive”.
On the same count and under the same terms, under `CC1(C)[C@@H](OC(=O)CCC(=O)O)CC[C@@]2(C)[C@H]1CC[C@@]1(C)[C@H]2C(=O)C=C2[C@H]3C[C@](C)(C(=O)O)CC[C@]3(C)CC[C@@]21C` stands “inactive”; under `CCOC(=O)O[C@@H](C)OC(=O)[C@@H]1N2C(=O)[C@@H](NC(=O)[C@@H](N)c3ccccc3)[C@H]2SC1(C)C`, “inactive”; under `Cc1ccsc1/C=C\C1=NCCCN1C`, “inactive”.
The same measure, in the same setting: for `Cc1cccc(CN2CCN([C@@H](c3ccccc3)c3ccc(Cl)cc3)CC2)c1` the value was “inactive”.
`C#C[C@]1(O)CC[C@@H]2[C@H]3CCC4=CCCC[C@@H]4[C@@H]3CC[C@@]21C`: the Potency result was “inactive”.
Turning to `CC[C@H](C)[C@H](N)C1=N[C@H](C(=O)N[C@@H](CC(C)C)C(=O)N[C@@H](CCC(=O)O)C(=O)N[C@@H](C(=O)N[C@H]2CCCCNC(=O)[C@@H](CC(N)=O)NC(=O)[C@@H](CC(=O)O)NC(=O)[C@@H](Cc3cnc[nH]3)NC(=O)[C@@H](Cc3ccccc3)NC(=O)[C@@H]([C@@H](C)CC)NC(=O)[C@@H](CCCN)NC2=O)[C@@H](C)CC)CS1` ({Ileψ(thiazoline)Cys}-LE[d(aIle)]K[dOrn][d(aIle)][dF][dH][dD][dN]; lactam 4-C), the Potency entry was “inactive”.
The same measure, in the same setting: under `O=C(O)COCCN1CCN([C@@H](c2ccccc2)c2ccc(Cl)cc2)CC1` stands “inactive”.
The same measure, in the same setting: for `CCN(CC)CCOC(=O)[C@@H](Cc1cccc2ccccc12)C[C@@H]1CCCO1` the value was “inactive”.
On the same count and under the same terms, under `C[C@@H](CNC1CCCCC1)OC(=O)c1ccccc1` stands “inactive”; under `CC[C@H](CO)NCCN[C@@H](CC)CO`, “inactive”.

The test system of another assay is CP335. The assay is described as above. The following applies: P. falciparum in erythrocytes, SYBR Green DNA, 72 h; series mostly up to 12.8 µM. Put shortly: as §1
`C[C@H](CCC(=O)O)[C@H]1CC[C@@H]2[C@@H]3[C@@H](O)C[C@H]4C[C@@H](O)CC[C@@]4(C)[C@H]3CC[C@@]21C`: the Potency entry is “inactive”.
Still for that read-out and setting: under `CN(C/C=C\c1ccccc1)Cc1cccc2ccccc12` stands “inactive”; under `C[C@H](C(=O)O)c1cccc(Oc2ccccc2)c1`, “inactive”; under `CC1(C)[C@@H](OC(=O)CCC(=O)O)CC[C@@]2(C)[C@H]1CC[C@@]1(C)[C@H]2C(=O)C=C2[C@H]3C[C@](C)(C(=O)O)CC[C@]3(C)CC[C@@]21C`, “inactive”.
Same read-out and setting: under `CCOC(=O)O[C@@H](C)OC(=O)[C@@H]1N2C(=O)[C@@H](NC(=O)[C@@H](N)c3ccccc3)[C@H]2SC1(C)C` stands “inactive”.
The same measure, in the same setting: under `C#C[C@]1(O)CC[C@@H]2[C@H]3CCC4=CCCC[C@@H]4[C@@H]3CC[C@@]21C` stands “inactive”; under `CC[C@H](C)[C@H](N)C1=N[C@H](C(=O)N[C@@H](CC(C)C)C(=O)N[C@@H](CCC(=O)O)C(=O)N[C@@H](C(=O)N[C@H]2CCCCNC(=O)[C@@H](CC(N)=O)NC(=O)[C@@H](CC(=O)O)NC(=O)[C@@H](Cc3cnc[nH]3)NC(=O)[C@@H](Cc3ccccc3)NC(=O)[C@@H]([C@@H](C)CC)NC(=O)[C@@H](CCCN)NC2=O)[C@@H](C)CC)CS1` ({Ileψ(thiazoline)Cys}-LE[d(aIle)]K[dOrn][d(aIle)][dF][dH][dD][dN]; lactam 4-C), “inactive”; under `O=C(O)COCCN1CCN([C@@H](c2ccccc2)c2ccc(Cl)cc2)CC1`, “inactive”.
For `CCN(CC)CCOC(=O)[C@@H](Cc1cccc2ccccc12)C[C@@H]1CCCO1`, the Potency entry was “inactive”.
The same measure, in the same setting: for `CC[C@H](CO)NCCN[C@@H](CC)CO` the value was “inactive”.

Source of the values: PubChem BioAssay (NCATS).
